In PubChem BioAssay (NCI):
This is part of a sample that, as a whole, favours compounds with a hit. Of some 79,000 tested, about 15% had one in any assay. A number with no mark means an inactive call. Calls of active or inactive are those of the source. Rule as the data show it: active = growth inhibition above about 70%; inactive = the rest.

Columns and labels:
[1] = NCI Yeast Anticancer Drug Screen. Data for the rad50 strain (AID 155);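 also: 0% = growth of vehicle-only cultures of the same strain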; details: S. cerevisiae rad50 strain growth inhibition, active compounds read high
Summary of the method: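 Yeast carrying a defined DNA repair defect were exposed to test compounds, and growth was compared with vehicle-treated controls to give percent inhibition.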

[2] = NCI Yeast Anticancer Drug Screen. Data for the mec2-1 strain (AID 157); details: S. cerevisiae mec2-1 strain, active compounds read high
Summary of the method: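 Growth inhibition is read against vehicle-treated controls after compound exposure of the mec2-1 yeast strain, which is defective in DNA damage repair or cell cycle control.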

[3] = NCI Yeast Anticancer Drug Screen. Data for the sgs1 mgt1 strain (AID 161);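 also: 0% = growth of cultures given vehicle only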; details: S. cerevisiae sgs1 mgt1 strain, active compounds read high
Summary of the method: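 Yeast cells carrying a defined DNA-repair defect were exposed to test compounds. Growth inhibition was measured relative to vehicle-treated controls.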

[4] = NCI Yeast Anticancer Drug Screen. Data for the cln2 rad14 strain (AID 165);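 also: 0% = growth equal to vehicle treated cultures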; details: S. cerevisiae cln2 rad14 strain, active compounds read high
Summary of the method: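 Growth inhibition, relative to vehicle-treated controls, is the read-out. The test organism is a yeast strain with defined genetic alterations, cln2 rad14.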

[5] = NCI Yeast Anticancer Drug Screen. Data for the bub3 strain (AID 167); details: S. cerevisiae bub3 mutant strain, active compounds read high
Summary of the method: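 Compounds were applied to a genetically altered yeast strain carrying a cell-cycle control defect. Growth inhibition was scored against vehicle-treated controls.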

[6] = NCI Yeast Anticancer Drug Screen. Data for the mlh1 rad18 strain (AID 175); details: S. cerevisiae mlh1 rad18 strain growth inhibition, active compounds read high
Summary of the method: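 Cells of a genetically altered yeast strain, deficient in DNA damage repair, were treated with compound. Their growth was then compared with that of vehicle-treated cultures to give inhibition.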

[7] = at 5.0 µM (retest, dose inferred, filed as 0.5)
[8] = at 50.0 µM (retest, dose inferred, filed as 5.0)

Structure (SMILES)	growth inhibition [1, 7]	growth inhibition [1, 8]	growth inhibition ([1]; at 50.0 µM)	growth inhibition [2, 7]	growth inhibition [2, 8]	growth inhibition ([2]; at 50.0 µM)	growth inhibition [3, 7]	growth inhibition [3, 8]	growth inhibition ([3]; at 50.0 µM)	growth inhibition [4, 7]	growth inhibition [4, 8]	growth inhibition ([4]; at 50.0 µM)	growth inhibition [5, 7]	growth inhibition [5, 8]	growth inhibition ([5]; at 50.0 µM)	growth inhibition [6, 7]	growth inhibition [6, 8]	growth inhibition ([6]; at 50.0 µM)
CCCCC(CCc1ccccc1[N+](=O)[O-])(C(C)=O)C(=O)OCC (stereo not given)	4%	-15%	61%	4%	-3%	15.7%	-3%	14%	33.6%	1%	-11%	-12.2%	15%	38%	80.5% (active)	5%	3%	58.8%
CCCC(Sc1ccccc1)c1ccccc1NC(C)=O (stereo not given)	1%	31%	85.5% (active)	0%	8%	58.9%	1%	26%	89.9% (active)	6%	33%	37%	6%	41%	45.6%	2%	15%	67.5%
COc1cc(C(=O)OCC(C)C)ccc1O	3%	33%	15.1%	3%	4%	6.2%	2%	8%	2.8%	2%	14%	-16.1%	96% (active)	98% (active)	45.3%	-5%	13%	3.3%
O=C(/C=C/c1cccc([N+](=O)[O-])c1)CCl	1%	98% (active)	99.3% (active)	-20%	99% (active)	99.6% (active)	13%	99% (active)	99.2% (active)	-22%	98% (active)	98.9% (active)	14%	98% (active)	99.5% (active)	-32%	98% (active)	99.3% (active)
C/C(=N\NC(=S)N1CCCCCC1)c1cccc2cccnc12	-3%	14%	94.2% (active)	-5%	44%	83.9% (active)	7%	30%	97.6% (active)	-19%	2%	94.4% (active)	-4%	26%	87.5% (active)	-9%	22%	86.2% (active)
COC(=O)C1C(O)C(C)C(=O)C(C)/C=C\C=C(C)C(=O)Nc2c(C)c(OC(C)=O)c3c(c2O)C(=O)C(C)=C2OCOC(=C23)C(C)=CC(C)(O)C(O)C(C)C1O (stereo not given)	9%	52%	88.1% (active)	-3%	77% (active)	88.8% (active)	0%	59%	92.2% (active)	9%	75% (active)	75.6% (active)	-4%	76% (active)	87.3% (active)	-19%	68%	81% (active)
C/C(=N/NC(N)=S)C(CN(C)C)C(C1=C(O)c2ccccc2OC1)c1ccccc1 (stereo not given)	8%	8%	68%	2%	2%	52.5%	4%	4%	78.3% (active)	-1%	-1%	65.8%	12%	12%	65.2%	0%	0%	66.8%
O=C(c1ccc(F)cc1)c1ccc(Cl)cc1Cl	96% (active)	98% (active)	97% (active)	100% (active)	99% (active)	98.7% (active)	100% (active)	99% (active)	93.5% (active)	99% (active)	100% (active)	98.2% (active)	99% (active)	100% (active)	98.9% (active)	99% (active)	99% (active)	99.2% (active)
COc1ccc2c(C)cc(N/N=C/c3cccc(C)n3)nc2c1	-1%	4%	75.1% (active)	-2%	8%	31.2%	4%	28%	97.4% (active)	5%	5%	19.1%	-4%	-4%	22.2%	-5%	19%	28.8%
COc1ccc(CSC(=S)Nc2ccc(Cl)cc2Cl)cc1	6%	98% (active)	99.2% (active)	5%	99% (active)	99.3% (active)	8%	99% (active)	99.3% (active)	-24%	96% (active)	98.7% (active)	-6%	97% (active)	99% (active)	3%	98% (active)	98.8% (active)
CC(=O)Oc1ccc(Cl)cc1Cc1cc(Cl)ccc1OC(C)=O	17%	85% (active)	94.2% (active)	-1%	93% (active)	90.7% (active)	7%	83% (active)	94.5% (active)	-4%	94% (active)	89.2% (active)	-3%	88% (active)	94.5% (active)	2%	94% (active)	95.2% (active)
C/C(=N\OC(=O)c1ccccc1)[N+](=O)[O-]	-50%	98% (active)	88.1% (active)	-6%	100% (active)	77.8% (active)	-11%	99% (active)	72% (active)	-27%	99% (active)	81.8% (active)	-61%	85% (active)	56.9%	-54%	98% (active)	65.4%
CN1CCCCC1c1cc2c3ccccc3ccn2c1-c1ccccc1 (stereo not given)	71% (active)	95% (active)	96.5% (active)	62%	99% (active)	98.3% (active)	75% (active)	94% (active)	98.7% (active)	-7%	92% (active)	94.8% (active)	9%	96% (active)	98.4% (active)	69%	92% (active)	98.5% (active)
Cc1[nH]c(=O)[nH]c(=S)c1C(=O)NC1C2CCCCC2NC2CCCCC21 (stereo not given)	67%	96% (active)	75.5% (active)	49%	97% (active)	83.3% (active)	49%	97% (active)	76.4% (active)	74% (active)	98% (active)	85% (active)	48%	97% (active)	77.8% (active)	46%	96% (active)	71.9% (active)
c1ccc(OCC2c3ccccc3Nc3ccccc32)cc1	98% (active)	97% (active)	71.9% (active)	99% (active)	98% (active)	28.6%	99% (active)	97% (active)	26.9%	99% (active)	96% (active)	-51.8%	92% (active)	97% (active)	-0.2%	99% (active)	95% (active)	67.2%
Clc1cccc(C2SCc3nc4ccccc4n32)c1Cl (stereo not given)	-2%	97% (active)	98.6% (active)	-3%	98% (active)	98.4% (active)	2%	98% (active)	97.5% (active)	-17%	97% (active)	97.4% (active)	1%	98% (active)	98.5% (active)	-4%	98% (active)	97.1% (active)
CCCCCCCCN(CCCCCCCC)CC(O)c1cc2c(c3ccccc13)CCCC2 (stereo not given)	10%	95% (active)	99.2% (active)	8%	96% (active)	99.4% (active)	25%	96% (active)	99.3% (active)	13%	94% (active)	99.2% (active)	28%	95% (active)	98.8% (active)	11%	96% (active)	98.8% (active)
O=C1CNC(=O)c2cc(N=Cc3cc(Br)ccc3O)ccc2N1	10%	95% (active)	82% (active)	8%	98% (active)	62%	13%	96% (active)	93.5% (active)	2%	30%	22.6%	-1%	95% (active)	43.4%	12%	97% (active)	71.9% (active)
CCCN1CN(C(C(=O)N[C@@H]2C(=O)N3C(C(=O)O)=C(C)CSC23)c2ccccc2)CSC1=S (stereo not given in full)	-19%	11%	33.7%	-11%	1%	-32.4%	-21%	-10%	-3.25%	-37%	-14%	44%	-10%	-1%	-38.4%	-13%	-12%	1.5%
O=C(O)/C(=C\c1cc(I)c(O)c(I)c1)c1ccc(I)cc1	3%	39%	88.3% (active)	42%	70% (active)	80.6% (active)	34%	75% (active)	91.8% (active)	19%	70% (active)	82.7% (active)	3%	59%	48%	37%	76% (active)	80.8% (active)
